Experiment [1] is described as follows: NCI Yeast Anticancer Drug Screen. Data for the rad50 strain (AID 155).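 Further: 0% = growth of vehicle-only cultures of the same strain.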 To be noted: S. cerevisiae rad50 strain growth inhibition, stronger effect = higher value. Summed up:
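Growth of the mutant yeast was measured after compound exposure and referenced to vehicle-treated cultures.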

Experiment [2] can be described thus: NCI Yeast Anticancer Drug Screen. Data for the mec2-1 strain (AID 157). Conditions: S. cerevisiae mec2-1 strain, stronger effect = higher value. Summed up:
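mec2-1 yeast strain, carrying an alteration in DNA damage repair or cell cycle control, was exposed to compounds; growth inhibition was measured relative to vehicle-treated controls.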

Experiment [3] can be described thus: NCI Yeast Anticancer Drug Screen. Data for the sgs1 mgt1 strain (AID 161).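 Further: 0% = growth of cultures given vehicle only.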 To be noted: S. cerevisiae sgs1 mgt1 strain, stronger effect = higher value. Summed up: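 This yeast growth screen uses a strain with defined DNA-repair lesions; compound-treated growth is compared with vehicle-treated growth.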
Experiment [4] is described as follows: NCI Yeast Anticancer Drug Screen. Data for the cln2 rad14 strain (AID 165).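 Further: 0% = growth equal to vehicle treated cultures.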 Conditions: S. cerevisiae cln2 rad14 strain, stronger effect = higher value. In short, it runs like this:
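Yeast carrying cln2 and rad14 alterations (cell cycle control and DNA damage repair) were exposed to compounds. Growth inhibition was measured against vehicle-treated controls.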

Experiment [5] is described as follows: NCI Yeast Anticancer Drug Screen. Data for the bub3 strain (AID 167). Conditions: S. cerevisiae bub3 mutant strain, stronger effect = higher value. In short, it runs like this:
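Whole-cell yeast assay. The mutant strain was incubated with compounds, and growth inhibition was determined by comparison with vehicle-treated cells.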

Experiment [6] in a line: NCI Yeast Anticancer Drug Screen. Data for the mlh1 rad18 strain (AID 175). To be noted: S. cerevisiae mlh1 rad18 strain growth inhibition, stronger effect = higher value. In short, it runs like this: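 Growth inhibition of the yeast strain was measured after compound exposure and expressed relative to vehicle-treated controls. The strain carries defined defects in DNA damage repair.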

Setting [7] is: at 5.0 µM (retest, dose inferred, filed as 0.5).
Where [8] appears, read: at 50.0 µM (retest, dose inferred, filed as 5.0).

SMILES strings stand for the structures. Where “and” joins values, the source holds several entries; their conditions need not be identical. Equal entries are not always repeated. This is part of a sample that, as a whole, favours compounds with a hit. Of some 79,000 tested, about 15% had one in any assay. A structure can be active in one record and inactive in another. Calls of active or inactive are those of the source. No stated cut-off is given here; in the data, active means growth inhibition above about 70%; inactive means the rest.

For the compound `CCOC(=O)NC(=S)[S][Sb]([S]C(=S)NC(=O)OCC)[S]c1nc2ccc(N=Nc3ccc(NS(=O)(=O)c4ccc(NC(=O)C(N5CC5)(N5CC5)N5CC5)cc4)cc3)cc2s1`, the growth inhibition in experiment [1] (setting [7]) is 70% (active); in experiment [1] (setting [8]), 99% (active); in experiment [1] (at 50.0 µM), 99.2% (active); in experiment [2] (setting [7]) it was 33% (inactive); in experiment [2] (setting [8]), 99% (active); in experiment [2] (at 50.0 µM), 99.6% (active). For the same compound, the growth inhibition in experiment [3] (setting [7]) is 46% (inactive); in experiment [3] (setting [8]), 99% (active); in experiment [3] (at 50.0 µM), 99.5% (active); in experiment [4] (setting [7]), 16% (inactive); in experiment [4] (setting [8]) it was 98% (active); in experiment [4] (at 50.0 µM) it was 99% (active). Further, the growth inhibition is 24% (inactive) in experiment [5] (setting [7]); 99% (active) in experiment [5] (setting [8]); 99.3% (active) in experiment [5] (at 50.0 µM); 80% (active) in experiment [6] (setting [7]); 99% (active) in experiment [6] (setting [8]); 99.2% (active) in experiment [6] (at 50.0 µM).
For `CN1CSC(=S)N(C)C1`, the growth inhibition in experiment [1] (setting [7]) was 21% (inactive); in experiment [1] (setting [8]) it was 95% (active); in experiment [1] (at 50.0 µM) it was 97.3% (active); in experiment [2] (setting [7]) it was 19% (inactive); in experiment [2] (setting [8]), 99% (active); in experiment [2] (at 50.0 µM), 99.5% (active). Further, the growth inhibition in experiment [3] (setting [7]) is 17% (inactive); in experiment [3] (setting [8]), 97% (active); in experiment [3] (at 50.0 µM), 95.9% (active); in experiment [4] (setting [7]) it was 13% (inactive); in experiment [4] (setting [8]), 98% (active); in experiment [4] (at 50.0 µM) it was 94.3% (active). The growth inhibition was 4% (inactive) in experiment [5] (setting [7]); 96% (active) in experiment [5] (setting [8]); 99.5% (active) in experiment [5] (at 50.0 µM); 4% (inactive) in experiment [6] (setting [7]); 96% (active) in experiment [6] (setting [8]); 95.7% (active) in experiment [6] (at 50.0 µM).
For the compound `COc1ccc2c3c(c4cc(OC)c(OC)cc4c2c1)C[C@H]1CCCCN1C3`, the growth inhibition in experiment [1] (setting [7]) is 99% (active); in experiment [1] (setting [8]), 99% (active); in experiment [1] (at 50.0 µM), 92.6% (active); in experiment [2] (setting [7]), 99% (active); in experiment [2] (setting [8]), 100% (active); in experiment [2] (at 50.0 µM), 94.2% (active). Further, the growth inhibition was 99% (active) in experiment [3] (setting [7]); 99% (active) in experiment [3] (setting [8]); 93.8% (active) in experiment [3] (at 50.0 µM); 99% (active) in experiment [4] (setting [7]); 99% (active) in experiment [4] (setting [8]); 92.5% (active) in experiment [4] (at 50.0 µM). Besides, the growth inhibition is 99% (active) in experiment [5] (setting [7]); 99% (active) in experiment [5] (setting [8]); 93.2% (active) in experiment [5] (at 50.0 µM); 99% (active) in experiment [6] (setting [7]); 99% (active) in experiment [6] (setting [8]); 93% (active) in experiment [6] (at 50.0 µM).
With `COc1cc2c(c(OC)c1OC)-c1ccc(O)c(=O)cc1C(NC(C)=O)CC2` (centres undefined), the growth inhibition in experiment [1] (setting [7]) is 1% (inactive); in experiment [1] (setting [8]), 3% (inactive); in experiment [1] (at 50.0 µM), -26.1% (inactive); in experiment [2] (setting [7]), -1% (inactive); in experiment [2] (setting [8]), -8% (inactive); in experiment [2] (at 50.0 µM) it was 17.3% (inactive). Further, the growth inhibition is -15% (inactive) in experiment [3] (setting [7]); 16% (inactive) in experiment [3] (setting [8]); -1.4% (inactive) in experiment [3] (at 50.0 µM); -21% (inactive) in experiment [4] (setting [7]); 8% (inactive) in experiment [4] (setting [8]); 45.5% (inactive) in experiment [4] (at 50.0 µM). Further, the growth inhibition in experiment [5] (setting [7]) is -7% (inactive); in experiment [5] (setting [8]), 6% (inactive); in experiment [5] (at 50.0 µM) it was 1.05% (inactive); in experiment [6] (setting [7]), -9% (inactive); in experiment [6] (setting [8]), -2% (inactive); in experiment [6] (at 50.0 µM) it was 59.6% (inactive).
Turning to `ClC(C[n+]1ccccc1)c1ccccc1` (centres undefined), the growth inhibition in experiment [1] (setting [7]) was 8% (inactive); in experiment [1] (setting [8]) it was 22% (inactive); in experiment [1] (at 50.0 µM) it was 71% (active) and -9.25% (inactive); in experiment [2] (setting [7]), 3% (inactive); in experiment [2] (setting [8]), 16% (inactive); in experiment [2] (at 50.0 µM), 34.2% (inactive) and -1.25% (inactive). The growth inhibition in experiment [3] (setting [7]) was 10% (inactive); in experiment [3] (setting [8]), 35% (inactive); in experiment [3] (at 50.0 µM), 64.4% (inactive) and -1.8% (inactive); in experiment [4] (setting [7]), 4% (inactive); in experiment [4] (setting [8]) it was 3% (inactive); in experiment [4] (at 50.0 µM) it was -2.5% (inactive) and 7.5% (inactive). Besides, the growth inhibition is 1% (inactive) in experiment [5] (setting [7]); 6% (inactive) in experiment [5] (setting [8]); 26.4% (inactive) and 11.1% (inactive) in experiment [5] (at 50.0 µM); 10% (inactive) in experiment [6] (setting [7]); 51% (inactive) in experiment [6] (setting [8]); 60.6% (inactive) and 4.6% (inactive) in experiment [6] (at 50.0 µM).
In the case of `O=C(CCl)OCC(Cl)Cl`, the growth inhibition in experiment [1] (setting [7]) was 3% (inactive); in experiment [1] (setting [8]) it was 2% (inactive); in experiment [1] (at 50.0 µM), 1.25% (inactive); in experiment [2] (setting [7]) it was 4% (inactive); in experiment [2] (setting [8]), 2% (inactive); in experiment [2] (at 50.0 µM), -2.5% (inactive). The growth inhibition was 1% (inactive) in experiment [3] (setting [7]); 6% (inactive) in experiment [3] (setting [8]); 10.4% (inactive) in experiment [3] (at 50.0 µM); 2% (inactive) in experiment [4] (setting [7]); -4% (inactive) in experiment [4] (setting [8]); 19.6% (inactive) in experiment [4] (at 50.0 µM). The growth inhibition in experiment [5] (setting [7]) is -2% (inactive); in experiment [5] (setting [8]) it was -3% (inactive); in experiment [5] (at 50.0 µM) it was 6.65% (inactive); in experiment [6] (setting [7]), 9% (inactive); in experiment [6] (setting [8]), 3% (inactive); in experiment [6] (at 50.0 µM), 20.6% (inactive).
As for `[N-]=[N+]=NS(=O)(=O)c1cccc([N+](=O)[O-])c1`, the growth inhibition is 8% (inactive) in experiment [1] (setting [7]); 100% (active) in experiment [1] (setting [8]); 80.2% (active) in experiment [1] (at 50.0 µM); -17% (inactive) in experiment [2] (setting [7]); 100% (active) in experiment [2] (setting [8]); 87.1% (active) in experiment [2] (at 50.0 µM). Also, the growth inhibition in experiment [3] (setting [7]) is -34% (inactive); in experiment [3] (setting [8]), 99% (active); in experiment [3] (at 50.0 µM), 89.1% (active); in experiment [4] (setting [7]) it was 8% (inactive); in experiment [4] (setting [8]) it was 99% (active); in experiment [4] (at 50.0 µM), 90.8% (active). The growth inhibition in experiment [5] (setting [7]) was -24% (inactive); in experiment [5] (setting [8]), 100% (active); in experiment [5] (at 50.0 µM), 90.8% (active); in experiment [6] (setting [7]), -5% (inactive); in experiment [6] (setting [8]), 100% (active); in experiment [6] (at 50.0 µM), 92.7% (active).
For the compound `CCCOc1ccc(/C=C/[N+](=O)[O-])cc1N`, the growth inhibition in experiment [1] (setting [7]) is 58% (inactive); in experiment [1] (setting [8]), 99% (active); in experiment [1] (at 50.0 µM), 99.2% (active); in experiment [2] (setting [7]), 52% (inactive); in experiment [2] (setting [8]), 99% (active); in experiment [2] (at 50.0 µM), 99.5% (active). Besides, the growth inhibition is 78% (active) in experiment [3] (setting [7]); -8% (inactive) in experiment [3] (setting [8]); 99.5% (active) in experiment [3] (at 50.0 µM); 17% (inactive) in experiment [4] (setting [7]); 99% (active) in experiment [4] (setting [8]); 98.9% (active) in experiment [4] (at 50.0 µM). In addition, the growth inhibition in experiment [5] (setting [7]) was 34% (inactive); in experiment [5] (setting [8]) it was 99% (active); in experiment [5] (at 50.0 µM), 99.5% (active); in experiment [6] (setting [7]), 49% (inactive); in experiment [6] (setting [8]), 99% (active); in experiment [6] (at 50.0 µM) it was 99.3% (active).

The record behind these values is PubChem BioAssay (NCI).
